What all share (experiment): DAPPL (digital affinity profiling via proximity ligation, sequencing); 10 mM Tris-HCl pH 7.5, 50 mM NaCl, 1 mM DTT, 4% glycerol, room temperature, 30 min; GST-TFs on glutathione beads, 16-mer random dsDNA library, 0.1% formaldehyde crosslink after washing; high values mean tight binding
The target of one test is T1, FEV (Homo sapiens, UniProt Q99581 1-238).
T1 sequence: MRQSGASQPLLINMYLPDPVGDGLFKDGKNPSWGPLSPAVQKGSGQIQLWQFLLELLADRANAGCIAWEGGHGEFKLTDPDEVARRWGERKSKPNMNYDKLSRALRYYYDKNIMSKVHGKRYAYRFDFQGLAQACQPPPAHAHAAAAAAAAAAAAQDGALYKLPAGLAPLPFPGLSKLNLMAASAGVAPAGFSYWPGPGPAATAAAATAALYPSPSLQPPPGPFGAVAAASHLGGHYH
The conditions noted are these: protein: recombinant; tags: N-terminal GST; dsDNA, one strand shown. The essentials:
(§1)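 Yeast served to express human transcription factors as GST fusions, which were then captured on glutathione beads and labelled with DNA barcodes. Pooled with a tag-only sample, they were incubated with 200 nmole of a 16-mer random double-stranded DNA library for 30 min at room temperature in Tris/NaCl/DTT/glycerol buffer, washed, crosslinked with 0.1% formaldehyde, ligated by proximity, amplified by PCR and sequenced. Dividing each hexamer's read frequency for a factor by its frequency for the tag-only sample gives the binding signal.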

For a further test, the target named is ETV5 (Homo sapiens, UniProt P41161 1-510). The following applies: protein: recombinant; tags: N-terminal GST; dsDNA, one strand shown. The essentials:
as §1

Another test deals with HSF1 (Homo sapiens, UniProt Q00613 1-529). The following applies: protein: recombinant; tags: N-terminal GST; chain copies: 3; dsDNA, one strand shown. The essentials:
as §1

In a further test the target is T2, SPIC (Homo sapiens, UniProt Q8N5J4 1-248).
T2 sequence: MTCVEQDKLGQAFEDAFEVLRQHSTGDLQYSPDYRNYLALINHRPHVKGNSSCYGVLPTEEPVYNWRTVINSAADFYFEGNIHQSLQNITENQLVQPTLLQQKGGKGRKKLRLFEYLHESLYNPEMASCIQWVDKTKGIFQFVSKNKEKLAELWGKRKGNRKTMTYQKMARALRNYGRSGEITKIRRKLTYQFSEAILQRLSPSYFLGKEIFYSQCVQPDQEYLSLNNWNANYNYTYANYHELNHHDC
The conditions noted are these: protein: recombinant; tags: N-terminal GST; dsDNA, one strand shown. The essentials: as §1

The next test deals with ELF4 (Homo sapiens, UniProt Q99607 1-663). The following applies: protein: recombinant; tags: N-terminal GST; dsDNA, one strand shown. The essentials: as §1
ELF4, sequence (Q99607 whole entry): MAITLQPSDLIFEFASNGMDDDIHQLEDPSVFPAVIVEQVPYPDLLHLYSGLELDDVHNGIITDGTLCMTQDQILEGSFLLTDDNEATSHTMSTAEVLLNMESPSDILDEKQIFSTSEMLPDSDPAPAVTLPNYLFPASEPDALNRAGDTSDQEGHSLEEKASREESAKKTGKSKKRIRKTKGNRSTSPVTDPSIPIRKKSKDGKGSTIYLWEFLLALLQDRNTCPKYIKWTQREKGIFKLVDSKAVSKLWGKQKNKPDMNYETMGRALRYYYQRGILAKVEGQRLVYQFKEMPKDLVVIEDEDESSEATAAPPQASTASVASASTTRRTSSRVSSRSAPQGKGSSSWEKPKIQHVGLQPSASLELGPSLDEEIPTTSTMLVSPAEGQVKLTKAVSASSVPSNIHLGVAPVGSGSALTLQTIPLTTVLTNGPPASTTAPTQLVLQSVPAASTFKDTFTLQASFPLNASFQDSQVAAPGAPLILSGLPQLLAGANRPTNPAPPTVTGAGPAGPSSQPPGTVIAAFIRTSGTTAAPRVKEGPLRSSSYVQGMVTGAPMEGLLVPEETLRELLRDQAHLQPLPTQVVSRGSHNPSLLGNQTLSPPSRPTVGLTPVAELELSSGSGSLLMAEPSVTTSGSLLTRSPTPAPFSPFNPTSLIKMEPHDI
The target in the next test is T3, ELK4 (Homo sapiens, UniProt P28324-2 1-405).
T3 sequence: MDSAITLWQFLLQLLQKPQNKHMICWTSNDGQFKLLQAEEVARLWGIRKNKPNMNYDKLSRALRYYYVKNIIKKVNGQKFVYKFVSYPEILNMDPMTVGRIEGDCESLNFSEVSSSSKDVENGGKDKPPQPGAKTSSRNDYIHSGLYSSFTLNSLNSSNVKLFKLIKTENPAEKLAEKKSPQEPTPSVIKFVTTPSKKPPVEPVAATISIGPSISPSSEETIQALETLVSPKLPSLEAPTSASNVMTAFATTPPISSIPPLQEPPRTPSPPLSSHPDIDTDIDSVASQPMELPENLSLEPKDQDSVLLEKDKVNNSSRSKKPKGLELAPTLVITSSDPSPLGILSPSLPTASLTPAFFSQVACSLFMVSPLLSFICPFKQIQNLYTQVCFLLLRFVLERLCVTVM
The conditions noted are these: protein: recombinant; tags: N-terminal GST; dsDNA, one strand shown. The essentials:
as §1

For a further test, the target named is T4, ETV2 (Homo sapiens, UniProt O00321 1-342).
T4 sequence: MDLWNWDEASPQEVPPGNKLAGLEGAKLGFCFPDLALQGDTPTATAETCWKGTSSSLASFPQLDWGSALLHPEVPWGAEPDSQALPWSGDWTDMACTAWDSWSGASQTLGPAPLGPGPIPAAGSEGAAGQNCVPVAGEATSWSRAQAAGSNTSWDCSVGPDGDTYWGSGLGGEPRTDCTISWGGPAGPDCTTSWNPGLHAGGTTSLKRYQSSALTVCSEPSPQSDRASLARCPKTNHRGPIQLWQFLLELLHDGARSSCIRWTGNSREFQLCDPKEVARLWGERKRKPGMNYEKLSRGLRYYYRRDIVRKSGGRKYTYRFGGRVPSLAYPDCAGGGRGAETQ
The conditions noted are these: protein: recombinant; tags: N-terminal GST; dsDNA, one strand shown. The procedure, abridged: as §1

A further test deals with T5, ELF3 (Homo sapiens, UniProt P78545 1-371).
T5 sequence: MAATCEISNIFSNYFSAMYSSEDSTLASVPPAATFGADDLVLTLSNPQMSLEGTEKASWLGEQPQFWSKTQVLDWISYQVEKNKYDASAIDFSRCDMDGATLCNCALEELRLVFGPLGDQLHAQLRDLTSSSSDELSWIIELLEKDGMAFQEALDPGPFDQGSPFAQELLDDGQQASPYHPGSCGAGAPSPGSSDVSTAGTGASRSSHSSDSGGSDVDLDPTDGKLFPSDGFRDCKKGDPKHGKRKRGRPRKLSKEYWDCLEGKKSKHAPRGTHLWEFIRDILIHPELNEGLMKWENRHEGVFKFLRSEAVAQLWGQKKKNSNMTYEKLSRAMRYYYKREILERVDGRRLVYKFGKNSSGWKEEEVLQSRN
The conditions noted are these: protein: recombinant; tags: N-terminal GST; dsDNA, one strand shown. The procedure, abridged: as §1

Another test deals with CRX (Homo sapiens, UniProt O43186 1-299). The following applies: protein: recombinant; tags: N-terminal GST; dsDNA, one strand shown. The essentials: as §1
CRX, sequence (O43186 whole entry): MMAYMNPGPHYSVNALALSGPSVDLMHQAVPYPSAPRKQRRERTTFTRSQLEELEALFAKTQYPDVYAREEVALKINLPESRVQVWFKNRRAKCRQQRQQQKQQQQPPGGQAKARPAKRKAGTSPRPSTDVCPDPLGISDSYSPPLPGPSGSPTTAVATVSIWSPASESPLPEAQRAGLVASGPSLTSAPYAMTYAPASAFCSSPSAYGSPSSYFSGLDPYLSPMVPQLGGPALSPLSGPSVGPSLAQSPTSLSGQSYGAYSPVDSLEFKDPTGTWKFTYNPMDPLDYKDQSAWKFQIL
In the next test the target is ETV1 (Homo sapiens, UniProt P50549 1-477). The conditions noted are these: protein: recombinant; tags: N-terminal GST; dsDNA, one strand shown. The essentials:
as §1

For another test, the target named is T6, ERF (Homo sapiens, UniProt P50548 1-548).
T6 sequence: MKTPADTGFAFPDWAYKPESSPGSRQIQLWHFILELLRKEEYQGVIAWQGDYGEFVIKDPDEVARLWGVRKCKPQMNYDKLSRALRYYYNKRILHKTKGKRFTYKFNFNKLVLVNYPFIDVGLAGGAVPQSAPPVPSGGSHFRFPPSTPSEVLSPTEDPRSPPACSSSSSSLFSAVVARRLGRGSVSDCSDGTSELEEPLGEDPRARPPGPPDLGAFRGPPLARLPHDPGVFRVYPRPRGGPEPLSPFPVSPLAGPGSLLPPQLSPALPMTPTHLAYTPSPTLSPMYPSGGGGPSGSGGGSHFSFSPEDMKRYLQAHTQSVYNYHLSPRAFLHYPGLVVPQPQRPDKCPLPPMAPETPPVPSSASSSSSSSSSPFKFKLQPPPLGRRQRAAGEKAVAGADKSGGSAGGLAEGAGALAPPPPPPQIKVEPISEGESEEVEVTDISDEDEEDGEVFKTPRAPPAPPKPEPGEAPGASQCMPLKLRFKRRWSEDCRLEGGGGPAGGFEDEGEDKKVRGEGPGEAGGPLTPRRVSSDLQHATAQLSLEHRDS
The conditions noted are these: protein: recombinant; tags: N-terminal GST; dsDNA, one strand shown. The essentials: as §1

Another test concerns the target T7, ETV3L (Homo sapiens, UniProt Q6ZN32 1-361).
T7 sequence: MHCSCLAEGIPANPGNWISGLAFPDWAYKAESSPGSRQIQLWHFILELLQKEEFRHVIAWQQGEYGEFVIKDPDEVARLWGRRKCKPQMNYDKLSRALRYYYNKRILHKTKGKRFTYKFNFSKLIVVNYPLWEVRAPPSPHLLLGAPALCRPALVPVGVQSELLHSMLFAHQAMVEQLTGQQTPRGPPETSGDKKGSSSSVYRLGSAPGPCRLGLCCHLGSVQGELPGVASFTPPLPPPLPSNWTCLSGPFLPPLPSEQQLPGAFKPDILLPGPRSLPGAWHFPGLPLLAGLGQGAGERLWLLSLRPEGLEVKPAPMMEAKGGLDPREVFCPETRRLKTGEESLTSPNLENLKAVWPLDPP
The conditions noted are these: protein: recombinant; tags: N-terminal GST; dsDNA, one strand shown. The procedure, abridged: as §1

A further test addresses T8, ETS2 (Homo sapiens, UniProt P15036 1-469).
T8 sequence: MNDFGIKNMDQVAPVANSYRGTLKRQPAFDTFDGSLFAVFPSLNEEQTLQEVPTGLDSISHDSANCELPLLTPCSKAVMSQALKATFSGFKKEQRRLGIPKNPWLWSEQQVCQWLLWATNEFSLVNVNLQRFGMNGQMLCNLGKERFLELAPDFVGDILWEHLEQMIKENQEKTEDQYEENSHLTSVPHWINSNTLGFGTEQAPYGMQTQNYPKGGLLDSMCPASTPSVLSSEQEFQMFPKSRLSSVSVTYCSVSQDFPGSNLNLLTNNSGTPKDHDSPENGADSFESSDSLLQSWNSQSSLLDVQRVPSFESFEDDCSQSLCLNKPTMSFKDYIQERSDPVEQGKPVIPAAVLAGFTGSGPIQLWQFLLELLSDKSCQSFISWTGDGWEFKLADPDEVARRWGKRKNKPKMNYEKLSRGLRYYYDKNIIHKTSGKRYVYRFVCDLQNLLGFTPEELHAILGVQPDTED
The conditions noted are these: protein: recombinant; tags: N-terminal GST; dsDNA, one strand shown. The essentials:
as §1

For the next test, the target named is T9, SPDEF (Homo sapiens, UniProt O95238 1-335).
T9 sequence: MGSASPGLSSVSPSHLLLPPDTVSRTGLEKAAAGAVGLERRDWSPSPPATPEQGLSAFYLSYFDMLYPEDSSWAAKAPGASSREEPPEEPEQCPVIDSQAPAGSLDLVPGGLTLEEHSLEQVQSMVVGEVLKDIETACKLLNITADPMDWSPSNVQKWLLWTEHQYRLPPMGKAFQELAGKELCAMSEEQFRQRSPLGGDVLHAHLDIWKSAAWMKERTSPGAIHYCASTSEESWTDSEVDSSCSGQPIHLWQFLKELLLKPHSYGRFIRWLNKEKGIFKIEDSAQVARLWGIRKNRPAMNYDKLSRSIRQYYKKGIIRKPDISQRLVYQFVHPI
The following applies: protein: recombinant; tags: N-terminal GST; dsDNA, one strand shown. The essentials:
as §1

Another test has as its target T10, ETV7 (Homo sapiens, UniProt Q9Y603 1-341).
T10 sequence: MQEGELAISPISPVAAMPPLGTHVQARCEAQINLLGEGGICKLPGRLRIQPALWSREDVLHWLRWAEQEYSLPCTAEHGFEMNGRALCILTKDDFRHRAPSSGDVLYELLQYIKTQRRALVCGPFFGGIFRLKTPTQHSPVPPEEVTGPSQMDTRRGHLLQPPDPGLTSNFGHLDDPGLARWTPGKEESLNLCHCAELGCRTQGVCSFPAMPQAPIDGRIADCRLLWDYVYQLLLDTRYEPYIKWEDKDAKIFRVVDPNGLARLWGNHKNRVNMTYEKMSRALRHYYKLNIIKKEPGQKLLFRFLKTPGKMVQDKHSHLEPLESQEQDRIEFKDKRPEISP
The following applies: protein: recombinant; tags: N-terminal GST; dsDNA, one strand shown. The procedure, abridged: as §1

The next test concerns the target T11, ELF5 (Homo sapiens, UniProt Q9UKW6-2 1-255).
T11 sequence: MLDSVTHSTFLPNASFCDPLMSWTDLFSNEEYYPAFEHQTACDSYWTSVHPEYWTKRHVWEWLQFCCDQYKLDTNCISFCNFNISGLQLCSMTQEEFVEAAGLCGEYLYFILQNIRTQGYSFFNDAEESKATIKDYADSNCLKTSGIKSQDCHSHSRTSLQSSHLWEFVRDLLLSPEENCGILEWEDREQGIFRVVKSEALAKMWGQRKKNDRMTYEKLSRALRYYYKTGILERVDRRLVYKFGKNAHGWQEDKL
The conditions noted are these: protein: recombinant; tags: N-terminal GST; dsDNA, one strand shown. The essentials:
as §1

A further test concerns the target T12, ETV3 (Homo sapiens, UniProt P41162-2 1-143).
T12 sequence: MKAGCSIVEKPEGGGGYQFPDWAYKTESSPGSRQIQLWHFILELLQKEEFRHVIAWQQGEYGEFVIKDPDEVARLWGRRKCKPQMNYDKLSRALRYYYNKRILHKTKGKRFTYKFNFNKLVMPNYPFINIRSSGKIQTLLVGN
The conditions noted are these: protein: recombinant; tags: N-terminal GST; dsDNA, one strand shown. The procedure, abridged: as §1

Another test concerns the target ETV6 (Homo sapiens, UniProt P41212 1-452). The following applies: protein: recombinant; tags: N-terminal GST; dsDNA, one strand shown. The essentials: as §1

ETV1, sequence (P50549 whole entry): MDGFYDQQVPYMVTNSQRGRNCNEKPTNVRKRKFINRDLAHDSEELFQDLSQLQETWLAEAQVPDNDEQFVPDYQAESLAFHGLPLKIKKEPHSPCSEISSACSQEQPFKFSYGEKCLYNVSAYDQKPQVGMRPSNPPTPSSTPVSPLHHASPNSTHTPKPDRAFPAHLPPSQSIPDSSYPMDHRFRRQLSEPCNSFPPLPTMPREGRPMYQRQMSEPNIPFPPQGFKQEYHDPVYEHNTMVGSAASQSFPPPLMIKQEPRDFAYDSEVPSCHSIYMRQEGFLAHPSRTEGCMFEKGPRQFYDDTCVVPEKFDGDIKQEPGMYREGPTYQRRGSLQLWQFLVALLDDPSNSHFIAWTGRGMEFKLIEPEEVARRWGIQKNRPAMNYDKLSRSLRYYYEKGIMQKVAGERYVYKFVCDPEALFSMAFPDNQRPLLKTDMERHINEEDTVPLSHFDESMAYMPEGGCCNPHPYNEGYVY
ETV5, sequence (P41161 whole entry): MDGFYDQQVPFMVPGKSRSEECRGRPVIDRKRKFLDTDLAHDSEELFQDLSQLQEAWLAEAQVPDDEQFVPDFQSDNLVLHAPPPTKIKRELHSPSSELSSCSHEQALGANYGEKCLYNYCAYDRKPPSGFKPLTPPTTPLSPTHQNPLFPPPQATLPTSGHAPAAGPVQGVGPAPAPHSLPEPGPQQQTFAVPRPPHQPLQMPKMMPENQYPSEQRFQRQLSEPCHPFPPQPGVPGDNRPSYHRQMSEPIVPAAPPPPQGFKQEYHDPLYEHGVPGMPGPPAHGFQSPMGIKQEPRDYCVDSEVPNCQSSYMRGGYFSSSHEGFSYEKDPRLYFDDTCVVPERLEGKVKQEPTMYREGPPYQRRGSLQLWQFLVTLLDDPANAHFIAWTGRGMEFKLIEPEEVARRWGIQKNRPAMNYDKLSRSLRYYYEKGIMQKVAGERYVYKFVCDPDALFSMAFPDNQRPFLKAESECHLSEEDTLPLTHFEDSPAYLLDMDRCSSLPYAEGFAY
ETV6, sequence (P41212 whole entry): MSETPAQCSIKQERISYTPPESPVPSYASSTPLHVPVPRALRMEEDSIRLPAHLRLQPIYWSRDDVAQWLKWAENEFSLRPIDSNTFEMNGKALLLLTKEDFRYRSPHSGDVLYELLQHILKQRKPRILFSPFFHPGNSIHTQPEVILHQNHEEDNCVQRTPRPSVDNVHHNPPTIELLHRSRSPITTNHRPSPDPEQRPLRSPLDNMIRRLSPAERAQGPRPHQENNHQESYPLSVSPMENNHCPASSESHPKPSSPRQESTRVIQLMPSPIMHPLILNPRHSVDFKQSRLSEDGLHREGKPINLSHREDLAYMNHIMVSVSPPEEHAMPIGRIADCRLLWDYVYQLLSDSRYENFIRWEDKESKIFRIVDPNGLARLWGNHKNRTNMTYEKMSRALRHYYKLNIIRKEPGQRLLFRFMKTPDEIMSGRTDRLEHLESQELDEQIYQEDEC
HSF1, sequence (Q00613 whole entry): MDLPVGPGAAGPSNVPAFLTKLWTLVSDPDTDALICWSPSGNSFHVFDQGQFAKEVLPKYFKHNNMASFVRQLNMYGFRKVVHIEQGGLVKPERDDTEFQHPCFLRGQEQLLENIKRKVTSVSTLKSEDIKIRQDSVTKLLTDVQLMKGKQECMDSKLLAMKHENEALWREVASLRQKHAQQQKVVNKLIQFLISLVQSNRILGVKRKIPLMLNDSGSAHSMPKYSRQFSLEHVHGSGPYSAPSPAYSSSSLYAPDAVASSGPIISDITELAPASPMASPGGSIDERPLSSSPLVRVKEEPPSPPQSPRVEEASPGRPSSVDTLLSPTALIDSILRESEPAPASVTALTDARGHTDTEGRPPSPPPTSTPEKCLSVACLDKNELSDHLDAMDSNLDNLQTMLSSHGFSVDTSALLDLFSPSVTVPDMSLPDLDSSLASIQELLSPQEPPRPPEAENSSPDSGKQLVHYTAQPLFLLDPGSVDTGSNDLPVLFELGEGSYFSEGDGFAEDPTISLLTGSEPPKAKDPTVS

Turning to TTTTCC, the binding signal in the test with FEV is 1.74 fold enrichment (6-mer frequency, TF over GST control); in the test with ETV5, 1.92 fold enrichment (6-mer frequency, TF over GST control); with HSF1 it was 1.73 fold enrichment (6-mer frequency, TF over GST control); in the test with SPIC, 1.72 fold enrichment (6-mer frequency, TF over GST control); in the test with ELF4, 1.84 fold enrichment (6-mer frequency, TF over GST control); with ELK4, 1.62 fold enrichment (6-mer frequency, TF over GST control). For the same sequence, the binding signal with ETV2 was 1.88 fold enrichment (6-mer frequency, TF over GST control); with ELF3 it was 1.89 fold enrichment (6-mer frequency, TF over GST control); in the test with CRX, 1.44 fold enrichment (6-mer frequency, TF over GST control); with ETV1 it was 1.65 fold enrichment (6-mer frequency, TF over GST control); with ERF, 1.65 fold enrichment (6-mer frequency, TF over GST control); with ETV3L, 1.71 fold enrichment (6-mer frequency, TF over GST control). In addition, the binding signal is 1.69 fold enrichment (6-mer frequency, TF over GST control) with ETS2; 1.67 fold enrichment (6-mer frequency, TF over GST control) in the test with SPDEF; 1.78 fold enrichment (6-mer frequency, TF over GST control) with ETV7; 2.37 fold enrichment (6-mer frequency, TF over GST control) with ELF5; 1.82 fold enrichment (6-mer frequency, TF over GST control) with ETV3; 2.08 fold enrichment (6-mer frequency, TF over GST control) with ETV6.

For the origin of these results see PMC7862700, “An all-to-all approach to the identification of sequence-specific readers for epigenetic DNA modifications on cytosine”.
